# Screening data: PubChem BioAssay, National Center for Advancing Translational Sciences (NCATS)
# Sampled rows, rich in hits. Any-hit rate of the full collection: about 5.9%.
# RORgamma inh – ROR gamma (mouse) transcription inhibition; P51450; Drosophila S2 Gal4-RORgamma UAS-luciferase reporter, 20 h; Potency, µM (series often up to 53.6 µM), for inactives: at the highest dose activity change, negative = inhibition, actives largely listed as inhibitors; 5.4% of 310,000 active; note: potency is the fitted concentration of half-maximal effect; nearly all actives have a fitted effect of over 60% in size
# Target sequence (P51450 whole entry, looked up, the tested form may be a part): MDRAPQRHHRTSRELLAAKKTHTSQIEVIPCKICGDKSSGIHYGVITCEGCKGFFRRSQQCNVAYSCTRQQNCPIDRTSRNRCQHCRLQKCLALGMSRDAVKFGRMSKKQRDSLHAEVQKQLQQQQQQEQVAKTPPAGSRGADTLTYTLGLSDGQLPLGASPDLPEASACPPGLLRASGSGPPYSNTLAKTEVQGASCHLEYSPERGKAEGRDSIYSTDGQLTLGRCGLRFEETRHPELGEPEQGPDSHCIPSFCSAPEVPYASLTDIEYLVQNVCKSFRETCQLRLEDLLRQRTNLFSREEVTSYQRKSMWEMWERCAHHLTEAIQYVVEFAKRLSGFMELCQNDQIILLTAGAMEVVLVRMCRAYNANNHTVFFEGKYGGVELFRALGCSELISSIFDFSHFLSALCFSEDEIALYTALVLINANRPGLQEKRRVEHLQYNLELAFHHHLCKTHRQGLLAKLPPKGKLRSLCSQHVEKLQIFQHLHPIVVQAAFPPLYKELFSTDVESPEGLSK
#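 Drosophila Schneider cells stably carrying a metallothionein-driven Gal4 DBD–ROR gamma fusion and a UAS-Photinus luciferase reporter were exposed to compound for 1 hr, then induced with copper sulfate (700 uM final) for 20 hr at ambient temperature before luminescence reading.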
# TrxR1 substrate – substrates of rat thioredoxin reductase 1 | O89049 | purified TrxR1 substrate turnover, NADPH consumption readout | Potency, µM (series often up to 114 µM), for inactives: top-dose activity change, negative = substrate turnover | 0.01% of 390,000 active | AID 588456; note: potency is the fitted concentration of half-maximal effect; nearly all actives have a fitted effect of over 50% in size
#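 Rat TrxR1, dispensed at 90 nM, was prereduced with 400 uM NADPH (final) for 5 min at ~22 deg C, then incubated with compound 15 min before 400 uM selenite. A first-read NADPH fluorescence drop versus no-compound background flagged substrates.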
# VP16 counter – counter-screen for ROR gamma inhibitors: Gal4-VP16 reporter; Drosophila S2 Gal4-VP16 UAS-luciferase, luminescence, 20 h; Potency, µM (titrated, usually from 53.6 µM), for inactives: at the top dose activity, negative = inhibition, actives largely listed as inhibitors; 3.5% of 310,000 active;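 note: Gal4-VP16 expression switched on by copper sulfate through the metallothionein promoter; potency is the fitted concentration of half-maximal effect; nearly all actives have a fitted effect of over 50% in size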
# GALK inhibitor – blocks human galactokinase activity | 0.007% of 270,000 active | Purified GALK, Kinase-Glo residual ATP luminescence | Potency, µM (doses to about 57.5 µM), without a hit: at the top dose activity change, negative = inhibition, usual class: inhibitors; note: potency is the fitted concentration of half-maximal effect
#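 Quantitative HTS: GALK 5 nM, ATP 35 uM, galactose 100 uM, 1 h room temperature, then luciferase-based ATP detection.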
# Coupling enz – inhibits coupling enzyme system, counter-screen for aldolase hits. 0.67% of 290,000 active. activity change, negative = inhibition, % at 58.2 µM, hits read low. coupling enzyme system counterscreen, AmpLite Red fluorescence; in the data active = activity change below about -30%
#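 First, compound is pin-transferred into glyceraldehyde-3-phosphate coupling-enzyme reagent at 57.5 uM final and held 10 min at RT. Next, substrate, coupling system and AmpLite Red are added. After 20 min RT, fluorescence (525/598 nm) is read.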
# rTrxR1 inhibitor – blocks rat thioredoxin reductase 1. O89049. recombinant rTrxR1, NADPH fluorescence consumption, selenite substrate. Potency, µM (top dose mostly 114 µM), for the others: at the top dose activity change, negative = inhibition, most hits filed as inhibitors. 1% of 390,000 active; note: potency is the fitted concentration of half-maximal effect; nearly all actives have a fitted effect of over 65% in size
#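 Rat TrxR1 (90 nM in the dispensed reagent) was pre-reduced with 400 uM NADPH for 5 min at room temperature, then incubated with compound for 15 min. After 400 uM selenite was added, NADPH fluorescence (Ex 340/Em 450 nm) was followed for 8 min.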
# Numbers without * were called inactive; ? = inconclusive; / = no result given; [ ] = remark or other dose. Unless noted, calls come from the whole dose curve; as a rule, active = well fitted curve in the direction sought with a large enough effect; inconclusive = small, poorly fitted or top-dose-only effect, or another doubt; inactive = no such curve, though single readings can be large; an effect the other way counts as inactive or inconclusive. % is set by controls: 0 for no effect and ±100 for the full control effect.
SMILES,RORgamma inh,TrxR1 substrate,VP16 counter,GALK inhibitor,Coupling enz,rTrxR1 inhibitor
O=C1C(Cl)=C(NCc2cccnc2)C(=O)c2ccccc21,10µM*,-5.7%,?,3.5%,13.1,-18.3%
CCN(CC(=O)Nc1sc2c(c1C#N)CCC(C)C2)Cc1nc2ccccc2c(=O)[nH]1 (stereo not drawn),2.51µM*,-2.7%,?,-0.3%,-0.6,-7.2%
O=C(/C=C/c1cccnc1)c1ccc([N+](=O)[O-])cc1,?,12.1%,?,1.9%,0.3,-19.2%
Cc1cc(C(=O)N/N=C/c2ccc([N+](=O)[O-])cc2)c2ccccc2n1,?,-2.3%,-2.0%,-4.5%,5.3,14.7%
Cc1ccc(-c2nnc(SCC(=O)N/N=C/c3ccc(C)s3)n2-c2ccc(C)cc2)cc1,17.8µM*,-7.0%,?,-2.1%,14.7,-2.8%
O=C(CCN1C(=O)c2ccccc2C1=O)Nc1sc2c(c1C(=O)NCc1ccco1)CCCC2,-4.9%,0.6%[57.1 µM],-10.4%,-0.2%,2.6,20µM*
O=C(O)CCCN1C(=O)/C(=C\C(Cl)=C\c2ccccc2)SC1=S,1.26µM*,-4.6%,1.58µM*,/,0.4,?
O=C(CCOc1ccccc1)Nc1ccnn1C1CCN(Cc2ccc(O)cc2)CC1,25.3%,1.4%,-2.5%,-3.3%,/,?
CN1C(=O)C(N=Nc2ccc([N+](=O)[O-])cc2)SC1=S (stereo not drawn),/,8.1%[57.1 µM],/,/,/,-2.3%[2.29 µM]
Cc1ccsc1C1C=C(c2cccc(Br)c2)Nc2ncnn21 (stereo not drawn),7.94µM*,13.8%,?,-0.5%,-0.2,?
Cc1cc(NC(=O)c2ccccc2O)nc(C)n1,?,3.2%[57.1 µM],-20.1%,-0.4%,0.2,20.1%[57.1 µM]
Cc1cccc2cc(CN(CC3CCCO3)C(=O)c3ccco3)c(=O)[nH]c12 (stereo not drawn),2.4%,9.2%,1.7%,-2.0%,-0.2,15.8µM*
C[C@@H]1O[C@H](O[C@@H]2[C@H](C)O[C@H](O[C@@H]3[C@H](C)O[C@H](O[C@H]4CC[C@]5(C)[C@@H](CC[C@@H]6[C@H]5C[C@@H](O)[C@]5(C)[C@@H](C7=CC(=O)OC7)CC[C@]65O)C4)C[C@@H]3O)C[C@@H]2O)C[C@H](O)[C@@H]1O,3.98µM*,/,6.9%[17 µM],/,2.2,/
Nc1ncnc(Oc2cccc3cccnc23)c1[N+](=O)[O-],4.47µM*,-5.0%,8.91µM*,-2.0%,-1.3,16.4%[57.1 µM]
CC(C)OC(=O)c1cc(NC(=O)C2C3C=CC(O3)C2C(=O)O)cc(C(=O)OC(C)C)c1 (stereo not drawn),28.2%,-3.5%[57.1 µM],-0.8%,0.1%,5.7,-3.1%[57.1 µM]
CC1=NN(C(N)=S)C(=O)C1N=Nc1cccc([N+](=O)[O-])c1 (stereo not drawn),0.501µM*,-0.5%,1.58µM*,/,2.0,?
O=C(NC1=NCCS1)c1cc(-c2cccnc2)nc2ccccc12,11.2µM*,-14.1%,-1.3%,10.7%,2.2,6.0%[57.1 µM]
Cc1nn(-c2cccc(Cl)c2)c2nc(-c3ccco3)cc(C(=O)O)c12,13.1%,50.6%,6.9%,-7.0%,15.7,50.1µM*
CC1CCN(C2=C(NS(=O)(=O)c3ccc(Cl)cc3)C(=O)c3ccccc3C2=O)CC1,11.2µM*,1.1%,?,2.6%,-33.8*,31.9%
CCn1c(=O)n(CCOC)c(=O)c2c3c(sc21)CCCC3,26.0%,-1.9%[57.1 µM],10.3%,0.2%,5.9,16.4%[57.1 µM]
O=C(O)c1ccc(-n2c(=O)c3ccccc3c3ccccc3c2=O)cc1,25.2%,7.4%[57.1 µM],-13.0%,2.8%,2.6,0.7%[57.1 µM]
COc1cccc(Cn2c(=O)c(-c3cn(C)c4ccccc34)nc3cnc(N4CCOCC4)nc32)c1,6.3%,/,2.4%,/,3.5,/
COc1ccc(C(=O)NC(=S)Nc2ccccc2[N+](=O)[O-])cc1OC,7.08µM*,7.6%[57.1 µM],16.8%,-1.3%,0.8,-62.0%
CC(=O)Nc1nonc1-c1nnc(SCC(=O)Nc2ccccc2)n1-c1ccccc1,/,11.4%,/,/,/,20.5%
COc1ccccc1CNC(=O)[C@@H](NC(=O)C1CCN(C(=O)[C@@H]2CCCN2C(=O)OC(C)(C)C)CC1)C(C)C,7.94µM*,2.7%,11.8%,/,1.6,12.7%
SMILES,RORgamma inh,TrxR1 substrate,VP16 counter,GALK inhibitor,Coupling enz,rTrxR1 inhibitor
COc1ccc(S(=O)(=O)N/N=C\c2ccc3c(c2)OCO3)c(OC)c1,?,-9.5%,11.2µM*,1.2%,-0.7,-9.1%
Cc1ncc(CO)c(/C=N/NC(=O)c2ccoc2C)c1O,/,96.3%,/,/,/,-11.1%
Cc1ccc(NC(=O)CN2Cc3ccccc3C2=O)c(C)c1,/,-0.3%,/,/,/,1.6%
O=C(NCCCl)Nc1ccccc1NS(=O)(=O)c1cccs1,/,12.0%[57.1 µM],/,/,/,21.0%[57.1 µM]
CCCC(=O)NC(c1ccc(Cl)cc1)c1ccc2cccnc2c1O (stereo not drawn),2.24µM*,-10.4%,2.82µM*,3.3%,0.1,?
COc1ccc(F)cc1C(=O)C1CCCN(C(=O)C2=C(C)OCCO2)C1 (stereo not drawn),?,-0.4%,-1.6%,0.4%,1.9,-2.4%
CCC(=O)NC(=S)Nc1ccc(NC(=O)COc2ccc(Cl)c(C)c2)cc1,4.2%[10 µM],1.2%,-12.0%,0.7%,0.9,1.0%
Cc1nc2c(ccc3c2ccc2nc(C)sc23)s1,-8.8%,-8.1%,-19.8%,0.7%,-0.1,6.3%[57.1 µM]
CC(=O)c1ccc(NC(=O)CCc2c(C)nc3c(c(C)nn3-c3ccc(C)cc3)c2C)cc1,/,-1.5%,/,/,/,3.8%
COc1ccc(C2=CC3=C(Br)C(=O)C(C)(OC(=O)CCc4ccccc4)C(=O)C3=CO2)cc1 (stereo not drawn),2.1%,/,5.4%,/,-0.2,/
CC(C)C1COC(c2cccc3ccccc23)=N1 (stereo not drawn),20µM*,0.1%,?,/,4.1,7.7%
CC(C)NC(=O)c1cc(-c2cccs2)nc2ccccc12,9.6%,71.7%,-13.0%,2.4%,4.7,19.7%
O=C(NN=C1CCCC1)c1cc(Br)ccc1O,?,2.7%,?,6.2%,-10.0,-3.4%
CCN1CCOC(=O)C1CC(=O)Nc1ccccc1C(F)(F)F (stereo not drawn),/,13.7%,/,/,/,?
CCc1cc(C(=O)NNC(=S)NCC2CCCO2)cs1 (stereo not drawn),15.8µM*,10.9%[11.4 µM],-4.7%,6.3%,2.4,3.0%[11.4 µM]
Cc1nn(CC(=O)Nc2ccc(S(=O)(=O)N(C)C)cc2)c(C)c1[N+](=O)[O-],25.6%,-2.8%,0.7%,-1.1%,-0.4,7.1%
